This is part of a sample that, as a whole, favours compounds with a hit. Of some 83,000 tested, about 20% had one in any assay.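 The test compound was applied at a single concentration to cells in 96-well plates for 48 hours, and percent growth was recorded.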 Values without a mark were called inactive. Calls of active or inactive are those of the source. The calls were made as follows: active = growth percent below 10; inactive = the rest.
Each molecule was assayed on NCI/ADR-RES ovarian (assay: NCI-60 one-dose screen, 48 h (100 = growth as untreated, 0 = no growth, -100 = all killed)). Details: 10 µM unless noted.

Row | SMILES | growth
1 | O=C(Cn1c2ccccc2c2ccncc21)N/N=C/c1c[nH]c2ccccc12 | 94.6%
2 | CC1(C)CC(=O)C2=C(C1)OC1=C(C(=O)CC(C)(C)C1)C2c1ccc(OCc2cn(-c3ccc(F)cc3F)nn2)cc1 | 94%
3 | c1ccc2c(c1)Oc1cccnc1-n1nccc1-2 | 100%
4 | NC(=NCCCOc1ccc(F)cc1)Nc1ccc(Cl)c(Cl)c1 | 69.9%
5 | O=C1OC(N(Cc2ccc(Cl)cc2)c2ccccc2)c2ccccc21 (stereo not drawn) | 105%
6 | O=C(Nc1cccc([N+](=O)[O-])c1)Nc1cccc([N+](=O)[O-])c1 | 52.1%
7 | CCOc1ccc(-n2c(-c3cc(OC)c(OC)c(OC)c3)nnc2-c2ccc(OC)cc2N)cc1 | 77.1%
8 | CC(=O)CC/C=C(\C)[C@H](O)[C@H](C)C(=O)O[C@H]1C[C@H](C)C=C2C=C[C@@]3(C)O[C@@H](O)CC(=O)[C@]3(C)[C@H]21 | 0.0427% (active)
9 | Cc1cccc[n+]1CCC[n+]1ccccc1C | 106%
10 | C#CC(=O)/C=C/CCCCCCC#CC(=O)CCC(=O)C#CCCCCCC/C=C/C(=O)C#C | 11%
11 | COc1ccc2c(c1)OC(N)=C(C#N)C2c1ccc(F)cc1 (stereo not drawn) | 26%
12 | CC1=C2C(=C[C@@](C)(CO)[C@@H]2OC(=O)N(C)CCN(C)C(=O)OC(C)(C)C)C(=O)[C@](C)(O)C12CC2 | 10.7%
13 | COc1ccc2c(-c3ccc(F)cc3)c(C#N)c(=NC(C)=O)oc2c1 | 31.2%
14 | CC(C)(C)OC(=O)NCc1cccc(N=C=S)c1 | 71.3%
15 | CN(C)CCS(=O)(=O)Nc1cc(-c2ccc3ncnc(Nc4ccc(F)c(Cl)c4)c3c2)cnc1Cl | 14.9%
16 | C=C1C(=O)O[C@H]2[C@H]1CC/C(COC(=O)c1ccc(Cl)nc1)=C\CC[C@@]1(C)O[C@@H]21 | 42.1%
17 | C=CC(=O)NC(=O)Nc1ccccc1Cl | 105%
18 | Nc1nc(-c2cc3c(cc2Cl)NC(=O)/C3=C/c2ccc(Cl)cc2)cs1 | 74.5%
19 | COc1cc2ncn3c(=O)c4c5c(sc4nc3c2cc1OC)CCCCC5 | 92.4%

Row | SMILES | growth
20 | CCn1cc(C(=O)O)c(=O)c2cc(F)c(N3CCN(CC(=O)Nc4ccc(C(C)=O)cc4)CC3)cc21 | 97.1%
21 | CCNC(=O)Oc1ccc(/C(=C(/CC)Cc2ccccc2)c2ccc(OCCN3CCOCC3)cc2)cc1 | 49.4%
22 | CCCCCCCCCCCCCCCCNc1ccccc1 | 104%
23 | CC(/C=C/C=C(\C)[C@H](O)[C@H](C)C(=O)O[C@H]1C[C@H](C)C=C2C=C[C@@]3(C)O[C@@H](O)CC(=O)[C@]3(C)[C@H]21)=C\C=C\C(=O)O | 53.8%
24 | COc1ccc2c(c1)OC(N(C(C)=O)C(C)=O)=C(C#N)C2c1ccc(F)cc1 (stereo not drawn) | 30.6%
25 | N#Cc1c(N)nc(Cl)c(C#N)c1C(=O)c1ccccc1 | 81.4%
26 | CCCCCCCC(=O)SCC/C=C/[C@@H]1CC(=O)NCc2nc(cs2)C2=N[C@@](C)(CS2)C(=O)N[C@@H](C(C)C)C(=O)N1 | 84.5%
27 | COC(=O)c1ccc2c(c1)Oc1ccc(Cl)cc1-c1cc(C)nn1-2 | 73.4%
28 | Nc1n[nH]c2cccc(C#Cc3cccc(NC(=O)c4cccc(C(F)(F)F)c4)c3)c12 | 43.2%
29 | Cc1ccc(NC(=O)CN2CCOCC2)cc1Cl | 103%
30 | C=C1C(=O)O[C@H]2[C@H]1CC/C(COC(=O)c1ccc(C#N)cc1)=C\CC[C@@]1(C)O[C@@H]21 | 54.5%
31 | C=CC(C)(O)CCC1C(=C)CCC2C(C)(C)CCCC12C (stereo not drawn) | 101%
32 | CCOC(=O)c1noc2c1CCc1cn(Cc3cc(OC)cc(OC)c3)cc1-2 | 97.9%
33 | Nc1nc(Nc2ccc(OCc3cccc(F)c3)cc2)c2c(n1)[nH]c1ccc(O)cc12 | 32.3%
34 | C#C[C@@]1(O)[C@@H](CO)O[C@@H](n2cc(Br)c3c(Cl)ccnc32)[C@@H]1O | 0.838% (active)
35 | C=C1C(=O)O[C@H]2[C@H]1CC/C(CNC(=O)/C1=C/CC[C@@]3(C)O[C@H]3[C@H]3OC(=O)C(=C)[C@@H]3CC1)=C\CC[C@@]1(C)O[C@@H]21 | 99.7%
36 | COc1ccc(N)c(S)c1 | 98.4%
37 | C=CC(=O)Nc1cccc(Nc2nc(Nc3ccc(OCCOC(F)F)cc3)ncc2F)c1 | 44.6%
38 | O=C(c1ccccc1)[C@H]1[C@@H]2CCCN2[C@]2(C(=O)Nc3ccc(F)cc32)[C@]12C(=O)Nc1ccccc12 | 96.7%
